# Measured values published in PubChem BioAssay AID2061319 (National Center for Advancing Translational Sciences (NCATS), 2025).
# Inconclusive results are not listed. Values without a mark were called inactive. Calls of active or inactive are those of the source. The call rests on the fitted dose curve; in most records, active means well fitted inhibition curve with a large enough effect; inconclusive means small, poorly fitted or top-dose-only effect; inactive means flat fitted curve, though single readings scatter. Square brackets hold non-standard residues; d marks the D form. Peptide text beside a SMILES is read from it. * marks the point of attachment. Dolaproine = CO[C@@H]([C@@H]1CCCN1)[C@@H](C)C(=O)O; Dil = CC[C@H](C)[C@H](NC)[C@@H](CC(=O)O)OC; X1 = C[C@@H](N*)[C@@H](O)c1ccccc1; NMeV = CN[C@H](C(=O)O)C(C)C
# Experiment: Identification of antibody-drug conjugate (ADC) payloads which are substrates of ATP-binding cassette drug efflux transporters: ABCG2-H460-MX20 cell line with Ko143
# Details: H460-MX20 (ABCG2) + Ko143, CellTiter-Glo viability, 48 h; series mostly up to 28.7 µM; activity change, negative = cytotoxicity: at the top concentration
# Excerpt: Antibody-drug conjugates (ADCs) feature an antibody recognizing a specific protein joined to a potent toxic payload. Numerous antibody-drug conjugates have received FDA approval; however, clinical resistance arises. Resistance mechanisms include decreased expression or mutation of the antibody target, impaired payload release, or increased expression of ATP-binding cassette (ABC) efflux transporters associated with multidrug resistance. We therefore sought to characterize the interaction of ABC multidrug transporters with ADC payloads. We performed a high-throughput screen with 27 common ADC payloads using cells lines expressing ABC transporters P-glycoprotein (P-gp, encoded by ABCB1) or ABCG2 (encoded by ABCG2). Confirmatory assays were also performed using cells transfected to express P-gp, ABCG2, or MRP1 (encoded by ABCC1). Several commonly used ADC payloads were substrates of P-gp, including calicheamicin gamma1, monomethyl auristatin E, DM1, and DM4. All the pyrrolobenzodiazepines tested - SJG136, SGD-1882, SG2057, and SG3199 - were substrates of P-gp, ABCG2, and MRP1. […] These findings highlight the risk of transporter-mediated resistance with certain ADC payloads and underscore the importance of selecting payloads that evade ABC transporter recognition in future ADC development.
# HEK-293 cells were transfected with empty vector (pcDNA) or vector containing the human ABCB1 (MDR-19), ABCG2 (R-5), or ABCC1 gene (MRP1) and were maintained in EMEM with 2 mg/mL G418 added to maintain transporter expression. The HeLa derivative KB-3-1 and the P-gp overexpressing KB-8-5-11 subline were maintained in DMEM; KB-8-5-11 additionally received 100 ng/mL colchicine. H460 parental cells were obtained from the Division of Cancer Treatment and Diagnosis Tumor Repository, National Cancer Institute at Frederick, MD and were cultured in RPMI. The ABCG2 expressing subline H460 MX20 was generated by selecting H460 cells in 20 nM mitoxantrone. Media in all cases was supplemented with 10% FBS and 1% penicillin-streptomycin. We explored 27 common ADC payloads, in two orthogonal, paired cell line sets-a drug selected and transfected set for each transporter--to identify substrates of the ABC transporters P-gp and ABCG2. Compounds were sourced from Levena Biopharma (San Diego, CA), Selleck Chem (Houston, TX), ChemieTek (Indianapolis, IN), or Microsource Discovery Systems (Gaylordsville, CT). Screening was performed as previously described. Briefly, cells were plated at a density of 500 cells/well in 1536 well plates with compounds added using a 1536-head pin tool (Kalypsys, San Diego CA). Cells were incubated with cytotoxic drugs and processed with CellTiter Glo reagent (Promega, Madison, WI) to determine viability after 48 hours. P-gp substrates were identified by comparing compound activity between paired sets of low-expressing (sensitive) and over-expressing (resistant) cell lines.
Structure (SMILES),Potency,"activity change, negative = cytotoxicity"
CC[C@H](C)[C@@H]([C@@H](CC(=O)N1CCC[C@H]1[C@H](OC)[C@@H](C)C(=O)N[C@H](C)[C@@H](O)c1ccccc1)OC)N(C)C(=O)[C@@H](NC(=O)[C@H](C(C)C)N(C)C)C(C)C,6710 nM (active),
COc1cc2cc(C(=O)N3C[C@@H](CCl)c4c3cc(O)c3ccccc43)[nH]c2c(OC)c1OC,1.9 nM (active),
CC[C@H](C)[C@@H]1NC(=O)CNC(=O)[C@H]2Cc3c([nH]c4cc(O)ccc34)S(=O)C[C@H](NC(=O)CNC1=O)C(=O)N[C@@H](CC(N)=O)C(=O)N1C[C@H](O)C[C@H]1C(=O)N[C@@H]([C@@H](C)[C@@H](O)CO)C(=O)N2 (stereo partly drawn),533 nM (active),
CC[C@@]1(O)C(=O)OCc2c1cc1n(c2=O)Cc2cc3ccccc3nc2-1,238 nM (active),
CC[C@H](C)[C@H](NC(=O)[C@H]1CCCCN1C)C(=O)N(C)[C@H](C[C@@H](OC(C)=O)c1nc(C(=O)O)cs1)C(C)C,,-27.7%
CC[C@H](C)[C@@H]([C@@H](CC(=O)N1CCC[C@H]1[C@H](OC)[C@@H](C)C(=O)N[C@H](C)[C@@H](O)c1ccccc1)OC)N(C)C(=O)[C@@H](NC(=O)[C@@H](NC)C(C)C)C(C)C (H-[NMeV]V[Dil][Dolaproine]-X1),,-30.4%
CC[C@H](C)[C@H](NC(=O)[C@H]1CCCCN1C)C(=O)N(C)[C@H](C[C@@H](OC(C)=O)c1nc(C(=O)N[C@@H](Cc2ccccc2)C[C@H](C)C(=O)O)cs1)C(C)C,,-26%
COc1cccc2c1C(=O)c1c(O)c3c(c(O)c1C2=O)C[C@@](O)(C(=O)CO)CC3OC1CC(N2CCOC(OC)C2)C(O)C(C)O1 (stereo partly drawn),9.5 nM (active),
